Results filed as inconclusive are left out. Calls of active or inactive are those of the source. The call rests on the fitted dose curve; in most records, active means well fitted curve in the direction sought with a large enough effect; inconclusive means small, poorly fitted or top-dose-only effect, or another doubt; inactive means no such curve, though single readings can be large; an effect the other way counts as inactive or inconclusive.
How the values were obtained:
[1] = target: Cellular tumor antigen p53 (Homo sapiens) (UniProt P04637); test: Primary qHTS for small molecule compounds that upregulate eGFP-tagged delta133p53alpha (in N-terminal) cells. (AID 2060322); conditions: NCI-H358 eGFP-delta133p53alpha fluorescence, 24 h; activation: stronger effect = higher value;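 further: cells pre-induced with doxycycline then dosed without doxycycline; series mostly up to about 56 µM; 0% = DMSO vehicle and 100% = reference activator; nearly all actives have a fitted effect of over 75% in size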
Outline: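 NCI-H358 cells pre-induced 24 h with 10 ng/ml doxycycline for eGFP-delta133p53alpha, plated dox-free and exposed 24 h at 37C to titrated compounds. Fixed, Hoechst-stained; gated GFP peak intensity by laser scanning cytometry, normalized to DMSO (0%) and 57.5 uM 5-azacytidine (100%).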

[2] = target: Aldehyde dehydrogenase, mitochondrial (Homo sapiens) (UniProt P05091); test: qHTS for Inhibitors of the Aldehyde Dehydrogenase Family (ALDH2) Primary screen (AID 2061308);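 further: plate controls were vehicle for no effect and reference inhibitor for full effect; nearly all actives have a fitted effect of over 55% in size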
[3] = target: Retinaldehyde dehydrogenase 3 (Homo sapiens) (UniProt P47895); test: qHTS for Inhibitors of the Aldehyde Dehydrogenase Family (ALDH1A3) Primary screen (AID 2061315);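 further: plate controls were DMSO vehicle for no effect and reference inhibitor for full effect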

Cellular tumor antigen p53 (Homo sapiens), sequence (P04637 whole entry, looked up): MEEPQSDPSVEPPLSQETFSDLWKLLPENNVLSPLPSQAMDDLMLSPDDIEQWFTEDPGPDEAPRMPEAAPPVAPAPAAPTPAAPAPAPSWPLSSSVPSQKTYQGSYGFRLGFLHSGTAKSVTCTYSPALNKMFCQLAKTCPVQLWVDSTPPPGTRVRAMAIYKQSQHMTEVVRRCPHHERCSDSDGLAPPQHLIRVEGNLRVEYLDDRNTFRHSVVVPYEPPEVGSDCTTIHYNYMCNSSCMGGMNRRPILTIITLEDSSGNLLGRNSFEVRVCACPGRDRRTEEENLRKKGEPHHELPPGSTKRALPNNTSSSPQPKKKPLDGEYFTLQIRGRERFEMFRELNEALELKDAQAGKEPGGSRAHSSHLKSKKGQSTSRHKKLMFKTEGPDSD

C=CCC/C=C/C#CCCCCCCCC[C@H]1C(=O)O[C@H](C)[C@@H]1O
inactive: activation [1] 8.4% | Potency [2] | Potency [3]

CC1C/C=C/C=C\CCCCC(O)C/C=C/C(=O)O1 (centres undefined)
inactive: activation [1] -17.9% | Potency [2] | Potency [3]

CC(C)CC(=O)OC1OC=C(CO[C@@H]2O[C@H](CO)[C@@H](O)[C@H](O)[C@H]2O)C2CC(O)C(O)(CO)C12 (some centres undefined)
inactive: activation [1] 15.2% | Potency [2] | Potency [3]

C=C1CC23CC(=O)C4C(CO)(CO)CCCC4(C)C2CCC1C3 (centres undefined)
inactive: activation [1] -3.05% | Potency [2] | Potency [3]

C[C@H](NC(c1cccc(C[P+](=O)O)c1)[C@H](C)O)c1ccc(Cl)c(Cl)c1 (some centres undefined)
inactive: activation [1] 9% | Potency [2] | Potency [3]

C=C(C)[C@@H]1CC[C@](C)(O)[C@@H](OC(=O)c2ccccc2)C1
inactive: activation [1] -15.2% | Potency [2] | Potency [3]

C[C@@H]1CCC2C(C)(C)[C@H](O)CC[C@]2(C)[C@@]12Cc1c(O)cc3c(c1O2)CN([C@@H](CCC(=O)O)C(=O)O)C3=O (some centres undefined)
inactive: activation [1] -9.16% | Potency [2] | Potency [3]

COc1cc2ncnc(Nc3ccc(F)c(Cl)c3)c2cc1OCCCN1CCOCC1
inactive: activation [1] -5.67% | Potency [2] | Potency [3]

COc1cc(C(CO)CO[C@@H]2O[C@H](CO)[C@@H](O)[C@H](O)[C@H]2O)ccc1O (some centres undefined)
inactive: activation [1] -11.5% | Potency [2] | Potency [3]

COC1=Cc2c(nc3n(c2=O)C(C)C(=O)NC3(O)C(C)C)OC=C1 (centres undefined)
inactive: activation [1] -17.6% | Potency [2] | Potency [3]

C=C1C[C@]23C[C@H]1CC[C@H]2[C@]1(C)CCC[C@@]2(CO)C(=O)O[C@H]([C@H]21)[C@@H]3O
inactive: activation [1] -6.11% | Potency [2] | Potency [3]

C/C=C(\C)C(=O)OCC1OC(OCC2OC(OC3(CO)OC(CO)C(O)C3O)C(O)C(O)C2O)C(O)C(O)C1O (centres undefined)
inactive: activation [1] -9.16% | Potency [2] | Potency [3]

CC(C)[C@@H](C(=O)O)N1Cc2c(cc(O)c3c2O[C@]2(C3)[C@H](C)CCC3C(C)(C)[C@H](O)[C@H](O)C[C@@]32C)C1=O (some centres undefined)
inactive: activation [1] -16.8% | Potency [2] | Potency [3]

C=CC1C(OC2OC(CO)C(O)C(O)C2O)OC=C(C(=O)OC)C1CC(=O)OCC1C(C)C(O)CC1C(CO)COC(=O)CC1C(C(=O)O)=COC(OC2OC(CO)C(O)C(O)C2O)/C1=C\C (centres undefined)
inactive: activation [1] -16% | Potency [2] | Potency [3]

CC1=CCC2C(C)(C)CCCC2(C)C1CC12OC1C(O)C(CO)=CC2O (centres undefined)
inactive: activation [1] -16.8% | Potency [2] | Potency [3]

OC[C@H]1O[C@@H](OCCc2ccccc2)[C@H](O)[C@@H](O)[C@@H]1O
inactive: activation [1] -2.29% | Potency [2] | Potency [3]

C=C(C)[C@@H](C)[C@H]1O[C@]23C[C@]4(CO2)C(CCC2[C@@]5(C)CC[C@H](O[C@@H]6OC[C@H](O)[C@H](O[C@@H]7O[C@H](CO)[C@@H](O)[C@H](O)[C@H]7O)[C@H]6O[C@@H]6O[C@@H](CO)[C@H](O)[C@H]6O)C(C)(C)C5CC[C@]24C)C3[C@@](C)(O)[C@@H]1OC(C)=O (some centres undefined)
inactive: activation [1] -7.63% | Potency [2] | Potency [3]

CC1(C)O[C@]23C[C@H]1C[C@H](OC(=O)c1ccoc1)[C@]2(C)[C@@H](OC(=O)c1ccoc1)CCC3(C)O (some centres undefined)
inactive: activation [1] -5.34% | Potency [2] | Potency [3]

C/C=C/[C@@H]1C=C[C@@H]2C[C@H](C)CC[C@H]2[C@]1(C)/C(O)=C1/C(=O)[C@@H](CO)N(C)C1=O
inactive: activation [1] 6.87% | Potency [2] | Potency [3]

CCCCCCc1cccc(NC(=O)[C@H](N)CCP(=O)(O)O)c1
inactive: activation [1] 1% | Potency [2] | Potency [3]

C=C1CC2C3(C)C(OC(C)=O)CC(=O)OC(C)(C)C3C(O)C(OC(C)=O)C2(C)C2C(=O)OC(C)C(=O)C12C (centres undefined)
inactive: activation [1] -19.8% | Potency [2] | Potency [3]

CC(C)C1=CC2C(CC[C@]2(C)O)[C@](C)(O)CC1 (some centres undefined)
inactive: activation [1] -6.25% | Potency [2] | Potency [3]

Nc1ncnc2c1c(-c1ccc(Cl)cc1)nn2-c1cccc(-c2cnnn2Cc2cccc(-c3ccccc3)c2)c1
inactive: activation [1] 8.04% | Potency [2] | Potency [3]

— PubChem BioAssay (NCATS)
